Hit rate of the full screen: of about 69,000 compounds, about 8,600 (12%) showed an effect of 50% or more. What follows is part of a selection rich in strong results, with near analogues and random picks from the rest.

This assay deals with Plasmodium berghei. Put plainly: Screen against P. berghei liver stage (PbLuc), transformed with Luciferase, at 10uM. Format: functional, HepG2. Particulars: tested at 10 uM.
`CCCc1nc(N2CCC(CCO)CC2)c2cnn(C)c2n1`: the INHIBITION came out at 60%. Turning to `Nc1ccnc(N2C[C@H]3CC[C@@H](C2)N(CC2CCC2)C3=O)n1`, the INHIBITION was -32.4%. With `CC(C)n1cnnc1CN(C)Cc1cnc(-c2ccccn2)nc1`, the INHIBITION stood at -36.3%. As to `COCCc1ncc(-c2c(C#N)c(N)nc3c2CCc2[nH]ccc2-3)cn1`, the INHIBITION was 27.9%. As for `Cc1ccc(Cl)c(NC(=O)c2cccc(CN3CC[C@H](O)C3)c2)c1`, the figure is 43.9%. Then `CC(=O)N1CCN(Cc2c(C)ccc3ccccc23)CC(O)C1` (stereo not drawn), with 44.3%; and `CC(C)c1nn(C)c(N(C)C)c1CNC(C)c1ccc2c(c1)OCO2` (stereo not drawn), with 22.3%; and `CN(Cc1ccc2c(c1)OCCO2)Cc1nnnn1-c1ccccc1`, with 51.2%. As for `CCc1nn(C)c(Cl)c1CN(CC)Cc1cnn(CC)c1`, the INHIBITION came out at -21.9%.

As for `O=C(NCC1CC1)C1CN(c2ncccn2)Cc2ccnn2C1` (stereo not drawn), the INHIBITION came out at 31.2%. With `CCOc1ccccc1C(C(=O)O)N(C)Cc1cc(C)[nH]n1` (stereo not drawn), the INHIBITION worked out at 27.6%.

Consider `COc1cc(C2SC(C)=Nc3c2c(=O)[nH]n3C2CCCC2)ccc1O` (stereo not drawn), for which the INHIBITION is 24.7%.

As for `O=C(CN1CCCC1Cn1cncn1)Nc1nncs1` (stereo not drawn), the INHIBITION is -8.66%. As to `CCN(C)C(=O)NCC1(CN2CCOCC2)CCCCC1`, the INHIBITION is given as 5.76%. For the compound `COc1ncc(CN2C[C@@H]3CC[C@@](O)(c4ccc(C)cn4)[C@@H]3C2)cn1`, the INHIBITION is 41.2%. `O=C(C1CC1)N1CCc2c(ncnc2N2CCN3CCCC3C2)C1` (stereo not drawn): the INHIBITION came to 46.6%.

With `Cc1nn(C)c(N(C)C)c1CNCCOc1ccc2c(c1)OCO2`, the INHIBITION was -20.893%. Then `Cc1oncc1C(=O)N1CCC2(CC1)CC(N1CCOCC1)C2`, with -15.9%; and `NC(=O)CNC(=O)c1ccc(CNCc2ccc(F)cc2F)cc1`, with 54.5%. Regarding `CC(NC(=O)NC1CCN(Cc2ccccc2)CC1)c1nncn1C` (stereo not drawn), the INHIBITION was determined as -12.3%. With `CC(C)OCc1ncn2c1CN(Cc1cnn(C)c1)CCC2`, the INHIBITION was found to be -7.24%.

Turning to `O=C(NCc1ccc2[nH]c(=O)[nH]c2c1)c1ccc(CN2CCCC2)o1`, the INHIBITION amounted to 56.2%. As to `CN(C)C(=O)CN1C[C@H]2CC[C@@H](C1)N(Cc1ccccc1OCCO)C2`, the INHIBITION came out at 59.7%. `CCCc1nc(NCCCOCC)c2c(n1)c(C)nn2CC`: the INHIBITION came out at -1.4%.

For `CCc1cc(NCc2cc3n(n2)CCCN(S(C)(=O)=O)C3)nc(C)n1`, the INHIBITION is reported as 53%. As for `COc1cc2c(cc1OC)C(=O)C(Sc1nnnn1C)C2` (stereo not drawn), the INHIBITION is on record as 26.4%. Regarding `CC(=O)N1CCC1c1cc(NC2CCOCC2)nc(C)n1` (stereo not drawn), the INHIBITION is reported as 11.65%. `CC(C)c1cc(C(F)(F)F)n2nc(C3CCN(S(C)(=O)=O)C3)cc2n1` (stereo not drawn): the INHIBITION was 43.05%. Then `c1ccc2sc(NCC3(N4CCOCC4)CCSC3)nc2c1` (stereo not drawn), with 18.3%.

For the compound `Cc1ncsc1C(=O)NCCN1CCCCCC1=O`, the INHIBITION worked out at 25.4%. As for `O=C1CCCN1CC1CN(C(=O)N2CCOCC2)Cc2nccn2C1` (stereo not drawn), the figure is 34.4%; as for `COc1ccc2cc(CN(C)CCN3CCCCC3=O)c(=O)[nH]c2c1`, -15.1%.

For the compound `COc1cc(OC)cc(C(=O)NCCCNc2ncccn2)c1`, the INHIBITION turned out to be -14.1%.

Take `Cc1ccc(CN2CC[C@@H](NS(C)(=O)=O)[C@@H]2Cc2ccncc2)o1`: the INHIBITION is -7.94%. On to `O=C(NC1CC1)c1cccc(S(=O)(=O)NCCc2nc(C3CC3)no2)c1`, for which the INHIBITION is reported as -86.5%. `CN(Cc1cccnc1)[C@@H]1CN(C(=O)NC2CC2)[C@@H]2CCCO[C@H]12`: the INHIBITION worked out at 32.2%. For the compound `COc1ccc(F)cc1S(=O)(=O)N1CCN(CCn2ccnc2)CC1`, the INHIBITION is 18.2%. As for `CC(C)N(Cc1ccc(C(=O)O)o1)C(C)C`, the figure is 69.6%. As for `O=C(O)c1nnn(-c2ccccc2)c1-c1ccncc1`, the figure is 54%; as for `COc1ccccc1C(=O)N1CCC(O)(c2cccc(C)c2C)CC1`, 24.2%. On to `NC(=O)N1CCC(C(=O)NCc2nncn2-c2ccccc2)CC1`, for which the INHIBITION was 38.5%.

For the compound `O=C(CS(=O)(=O)c1ccccn1)NC1CCCc2ccccc21` (stereo not drawn), the INHIBITION was determined as -17.8%. For the compound `CN(C)CCCn1ccnc1C1CCCN(c2ncc(Cl)cc2F)C1` (stereo not drawn), the INHIBITION was 17.5%.

In the case of `O=c1cc(CNCc2ccc3c(c2)OCO3)nc2ccc(Br)cn12`, the INHIBITION is on record as 28%. Turning to `Cc1ncsc1C(=O)NC1CCN(Cc2ccc(C(F)(F)F)cc2)CC1`, the INHIBITION amounted to 62.6%.

On to `Cc1ccc(CNCc2cccc3cn[nH]c23)c(OC2CCOC2)c1` (stereo not drawn), for which the INHIBITION is on record as 66%. `O=C(Nc1cnn(Cc2ccccc2)c1)N1CCN(CCO)CC1`: the INHIBITION is reported as -26.8%. Regarding `OCc1cccc(CNCc2cccc3c2OCCO3)c1`, the INHIBITION was determined as -33.4%. In the case of `COc1cccc2c1OCC(CNc1ccc(C)nn1)C2` (stereo not drawn), the INHIBITION is listed as 42.7%. With `Cc1ccc(N2CCC3(CC2)COCCN(c2nccs2)C3)nn1`, the INHIBITION was found to be 6.72%. In the case of `CN(C)CCOCC1CN(C(=O)c2cccn2C)Cc2ccnn2C1` (stereo not drawn), the INHIBITION turned out to be -7.59%. For the compound `CC(=O)N1CCCC1c1nccnc1NCc1cccnc1` (stereo not drawn), the INHIBITION was -9.51%. Turning to `Cn1ccc(C(=O)N2C[C@@H]3OCCN(c4ncccn4)[C@@H]3C2)n1`, the INHIBITION is listed as 18.4%.

As to `CCN1CCCC(C)(C(=O)NCc2nnnn2-c2ccccc2)C1` (stereo not drawn), the INHIBITION is given as -1.7%. On to `CCc1cnc(N)nc1N(C)CCc1cnn(C)c1`, for which the INHIBITION is on record as 2.84%. As for `CC(C)n1[nH]c(=O)c2c1NC(=O)CC2c1cccc2cccnc12` (stereo not drawn), the figure is -62.3%; as for `O=C1CN([C@@H]2CC[C@@H](NS(=O)(=O)c3ccccc3)[C@H]2O)CCN1`, 4.5%; as for `Cn1ccnc1CN1CCN(Cc2noc(C3CC3)n2)CC1`, -15.5%. Consider `COc1cccc(-n2nnc(C(=O)N3CCCC3)c2C)c1`, for which the INHIBITION is 2.26%.

As to `Cc1nn(C)c(N2CCOCC2)c1CNCc1cscn1`, the INHIBITION is 27.0165%.

For `O=C(C1CCC2(CCN(c3ncccn3)CC2)CO1)N1CCCC1` (stereo not drawn), the INHIBITION came out at -7.24%. With `Cc1nc[nH]c1-c1c(-c2ccccc2)ncn1C1CCNC1` (stereo not drawn), the INHIBITION is given as 31.3%. Then `Cc1ccc(N2C[C@H](C)[C@]3(CCN(c4cccnc4)C3=O)C2)nn1`, with 38.5%. Turning to `COc1cc(CNCCn2cc(C)cn2)cc2c1OCCO2`, the INHIBITION is 17.8%. As for `CC(=O)N1CCN(C(=O)C2SCCc3sccc32)CC1` (stereo not drawn), the figure is 8.47%; as for `CCNC(=O)C(C)NC(=O)Nc1ccccc1SCC` (stereo not drawn), 5.17%.

Take `COc1cccc(CNc2nc(O)cc(C3CC(=O)N(C)C3)n2)c1` (stereo not drawn): the INHIBITION was 17.1%. For the compound `CCN(CC)CC(=O)N1CCN(CCCc2ccncc2)CC1`, the INHIBITION is on record as 66.5%.

On to `Cn1cc(C[C@H]2[C@H](O)CCN2Cc2ccc3c(c2)OCO3)cn1`, for which the INHIBITION stood at 22.9%. For `CN(C)C[C@H]1OC[C@@H]2CCN(S(=O)(=O)c3cccs3)C[C@@H]21`, the INHIBITION came to 38.7%. In the case of `CC1NC(=O)COC12CCN(C(=O)Cc1ccsc1)CC2` (stereo not drawn), the INHIBITION was -28.6%. On to `COc1ccc(CNC(=O)Nc2ccc(N3CCCC3)nc2)cc1O`, for which the INHIBITION came to 26.4%. Regarding `Fc1ccc(CN2CCCC(c3cc4ncccc4[nH]3)C2)cc1` (stereo not drawn), the INHIBITION turned out to be 85.65%. Take `Cc1ccnc(NC(=O)C2CCN(CCCc3cn[nH]c3)CC2)c1`: the INHIBITION was 54.5%. Take `O=C(c1ccccn1)N1Cc2ccccc2OC2(CCOCC2)C1`: the INHIBITION is listed as 48.4%.

`COc1cccc(C(O)CN2CCN(C(=O)c3ccsc3)CC2)c1` (stereo not drawn): the INHIBITION is listed as 53.6%. For the compound `CCN1CCC2(CC1)CC(NC(=O)c1c[nH]cn1)c1ccccc1O2` (stereo not drawn), the INHIBITION is 44.8%. With `OC1CCN(c2cncc(CCC3CCCN3)n2)CC1` (stereo not drawn), the INHIBITION was determined as 9.575%. On to `CCn1cc(CNC(=O)c2nn(CC)cc2Br)cn1`, for which the INHIBITION turned out to be 76%. In the case of `CN(C)Cc1cn(-c2ccccc2C(=O)NCCC2CCCN2C)cn1` (stereo not drawn), the INHIBITION is given as 10%.

Consider `Cn1cnc2c1CCN(CCCOc1ccc(S(C)(=O)=O)cc1)C2`, for which the INHIBITION was found to be 49%.

`COc1ccc(C(=O)N2CCN(CCO)CC2)c(F)c1`: the INHIBITION was -61.4%. As for `CCOCCCNc1cc(C)nn2cnnc12`, the INHIBITION was determined as 25.3%. As for `COCCNc1ncnc2c1CCN(C(=O)CC1CCC(=O)N1)CC2` (stereo not drawn), the figure is 73.2%; as for `CC(C)C(C)NC(=O)Nc1ccc(CS(C)(=O)=O)cc1` (stereo not drawn), 3.16%.

`CC(C)(C)c1nnc2n1C(C(=O)N1CCN(c3ncccn3)CC1)CC2` (stereo not drawn): the INHIBITION was found to be 14.3%. On to `CCN(CC)C(CNC(=O)c1ccnc(N(C)C)c1)c1ccsc1` (stereo not drawn), for which the INHIBITION was determined as 13.3%. In the case of `CSc1ncc(CN(C)C(C)c2cccnc2)cn1` (stereo not drawn), the INHIBITION is reported as -1.33%.

With `CN(CCSc1ccccc1)C(=O)c1cn2c(n1)CNCC2`, the INHIBITION was 66.5%.

With `CN(C)C(=O)CO[C@H]1CN(Cc2nccs2)[C@@H]2COC[C@H]12`, the INHIBITION is given as 0.71%. `CCOc1ccc(N(CC(=O)c2ccccc2)C2=NCCCCC2)cc1`: the INHIBITION worked out at 68.7%. With `O[C@@H]1CC(CNCc2ccc(F)cc2)(COc2cccnc2)C[C@@H]1O` (stereo partly drawn), the INHIBITION is recorded as 38.1%. Take `Cc1ccc(N2CCc3sc(C(=O)N4CCOCC4)cc32)nn1`: the INHIBITION is recorded as -34%. Take `CC(C)c1ncncc1C(=O)NCCN1CCCCC1C` (stereo not drawn): the INHIBITION is listed as 36.9%. For `CN(C)C(=O)c1cc2ncc(C(=O)NC3CCCC3)cc2n1C`, the INHIBITION is -71.5%. For the compound `O=C(O)c1cc(-c2ccoc2)cc(S(=O)(=O)NC2CC2)c1`, the INHIBITION was found to be 27.6%. Consider `Cc1ccc(C(CNC(=O)c2cc(CC(C)C)nn2C)N(C)C)cc1` (stereo not drawn), for which the INHIBITION amounted to -28.8%.

On to `O=C(CC(F)(F)F)N1C[C@@H]2CC[C@H]1CN(Cc1ccccc1)C2`, for which the INHIBITION is on record as -8.47%.

For the compound `COC1CCN(C(=O)COC(C)=O)CC(=O)N(C)c2ccccc21` (stereo not drawn), the INHIBITION stood at 32.1%.

Turning to `Fc1cccc(Oc2nccnc2C2CCN(C3CCOCC3)CC2)c1`, the INHIBITION is recorded as 52.7%. For `CSc1ccc(-c2nc(CN3CCC(NC(C)=O)CC3)c(C)o2)cc1`, the INHIBITION was 5.51%. As for `CCOCC1CN(Cc2ccc3c(c2)OCO3)Cc2nccn2C1` (stereo not drawn), the figure is 29%. For `CC(NC(=O)NCCCn1cncn1)c1ccncc1` (stereo not drawn), the INHIBITION was 33%. Consider `O=C1CCCC2=C1C(c1ccco1)C1C(=O)NN=C1N2` (stereo not drawn), for which the INHIBITION was 36.3%. `Cc1noc(C2CCCN(C(=O)c3scnc3Cl)C2)n1` (stereo not drawn): the INHIBITION was found to be 74.2%. With `O=C(N[C@H]1CCCC[C@@H]1O)c1cccc(-c2nc3ccccc3[nH]2)c1`, the INHIBITION turned out to be -13.2%.

Turning to `CC(C)c1n[nH]c(C(=O)Nc2ccnn2C(C)C)c1Br`, the INHIBITION was 88.5%. With `CC(C)COc1cncc(N2CCCN(CC(F)(F)F)CC2)n1`, the INHIBITION was -1.04%.

Source of the values: ChEMBL document CHEMBL4513216, “Probing the Open Global Health Chemical Diversity Library for Multistage-Active Starting Points for Next-Generation Antimalarials” (ACS Infect Dis, 2020).
